In the library only some 3% were active in any assay of this set; here they are far more common.
PP5 inh = blocks human protein phosphatase 5 activity. P53041. purified PP5c, OMFP substrate fluorescence. inhibition, % at 6.7 µM. 320,000 compounds, 0.18% hits. AID 1987;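 active = inhibition above the campaign's mean inhibition across all tested compounds plus 3 SD, cut at about 9.5% in these data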;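 note: 0% = DMSO only and 100% = 100 µM cantharidin control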
PAFAH1B2 FP inh = blocks human PAF acetylhydrolase 1b catalytic subunit 2. 340,000 compounds, 1.2% hits. P68402. inhibition, % at 3.39 µM. recombinant PAFAH1B2, FP-rhodamine activity probe, fluorescence polarization;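 active = inhibition above the mean of all tested compounds plus 3 SD, cut at about 24% in these data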;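 note: 0% = enzyme with DMSO and 100% = wells lacking PAFAH1B2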
PAFAH1B3 FP inh = inhibitors of human PAFAH1B3. AID 492972. inhibition, % at 3.39 µM. 340,000 compounds, 0.28% hits. recombinant PAFAH1B3, FP-rhodamine probe, fluorescence polarization;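 active = inhibition above the screen-wide average of all tested compounds plus 3 SD, cut at about 25% in these data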;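 note: 0% = enzyme with DMSO only and 100% = wells lacking PAFAH1B3 protein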
Target sequence (Q15102 whole entry, looked up): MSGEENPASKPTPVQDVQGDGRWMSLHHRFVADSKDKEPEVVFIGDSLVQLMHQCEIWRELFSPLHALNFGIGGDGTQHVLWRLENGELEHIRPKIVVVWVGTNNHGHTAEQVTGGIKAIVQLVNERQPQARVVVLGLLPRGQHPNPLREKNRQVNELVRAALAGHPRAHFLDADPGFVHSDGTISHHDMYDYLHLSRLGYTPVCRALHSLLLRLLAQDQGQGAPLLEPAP
CTSL1 counter = cathepsin L1 inhibition, PFM18AAP counter-screen; 300,000 compounds, 0.49% hits; inhibition, % at 5.96 µM; recombinant F. hepatica cathepsin L1, Z-Leu-Arg-MCA fluorescence; AID 1906;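 active = inhibition above the mean of all tested compounds plus 3 SD, set per screening campaign, cut at about 17% in these data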;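 note: 0% = plate median of test compound wells and 100% = 1 µM Z-Phe-Ala-diazomethylketone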
pPAFAH FP inh = pPAFAH (human) enzyme inhibition. recombinant pPAFAH, FP-rhodamine probe fluorescence polarization. Q13093. 330,000 compounds, 1.5% hits. AID 463082. inhibition, % at 3.39 µM;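 active = inhibition above the mean inhibition across the screen plus 3 SD, cut at about 25% in these data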;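 note: inhibitors block binding of the rhodamine activity-based probe so polarization drops; 0% = enzyme with DMSO and 100% = wells lacking pPAFAH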
Target sequence (Q13093 whole entry, looked up): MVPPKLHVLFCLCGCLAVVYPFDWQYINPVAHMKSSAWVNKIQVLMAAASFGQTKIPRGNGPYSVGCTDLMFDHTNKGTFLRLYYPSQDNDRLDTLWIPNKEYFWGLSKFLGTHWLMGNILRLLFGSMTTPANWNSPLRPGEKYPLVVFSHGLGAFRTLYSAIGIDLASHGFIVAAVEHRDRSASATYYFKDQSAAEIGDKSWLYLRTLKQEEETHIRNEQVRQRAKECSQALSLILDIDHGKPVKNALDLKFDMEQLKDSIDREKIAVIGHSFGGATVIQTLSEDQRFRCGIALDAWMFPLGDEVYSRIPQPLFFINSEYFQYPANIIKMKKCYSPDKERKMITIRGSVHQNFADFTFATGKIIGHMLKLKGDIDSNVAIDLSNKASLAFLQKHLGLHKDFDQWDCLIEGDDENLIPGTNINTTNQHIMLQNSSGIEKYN
PAFAH2 inh = inhibitors of human PAFAH2; AID 492956; recombinant PAFAH2, FP-rhodamine activity probe, fluorescence polarization; 340,000 compounds, 0.99% hits; inhibition, % at 3.39 µM; Q99487;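 active = inhibition above the mean over all tested compounds plus 3 SD, cut at about 30% in these data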;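 note: inhibitors block probe labeling of enzyme so polarization drops; 0% = enzyme with DMSO and 100% = wells lacking PAFAH2 protein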
* = called active by the depositor; · = no result shown.

SMILES | PP5 inh | PAFAH1B2 FP inh | PAFAH1B3 FP inh | CTSL1 counter | pPAFAH FP inh | PAFAH2 inh
Cc1csc(SCC(=O)NC(C)c2ccccc2)n1 (configuration not stated) | -1 | 3 | -6 | 0 | 3 | 2
COc1ccc(CNC(=O)COC(=O)c2ccc(Br)cc2)cc1 | -1 | 4 | 8 | 5 | 12 | -17
O=C(O)CCCN1C(=O)/C(=C\c2ccc(-c3nc4ccccc4s3)o2)SC1=S | 3 | 13 | 25 | 3 | 30* | 41*
COc1ccc(OC)c(NC(=O)COC(=O)c2ccc(OC)c(S(=O)(=O)N3CCOCC3)c2)c1 | 3 | 5 | 12 | · | 0 | 13
CCN(CC)C(=O)Cn1ncc2c1-c1ccccc1OC2 | -9 | 3 | -5 | 6 | -3 | -1
CCCCCCCC/C=C\CCCCCCCC(=O)NCCO | 2 | 8 | 10 | 7 | 3 | 7
C/C(=N\OC(=O)c1ccc(C)cc1)c1c(C)nc2cc(C)ccn12 | -2 | 4 | 7 | 8 | 2 | -1
O=C(N/N=C/c1ccc(F)cc1)c1cc(-c2ccco2)nc2ccccc12 | 0 | -2 | 13 | 3 | 30* | 5
CN(Cc1ccccc1)C(=O)COC(=O)c1ccc2c(c1)OCO2 | 0 | 4 | -6 | 1 | 26* | 16
O=C(COc1ccc(Cl)cc1)c1ccc(O)cc1O | 2 | 27* | 3 | 3 | -2 | -8
CCN(CC)CCCNC1=C(Cl)C(=O)c2ccccc2C1=O | 1 | 3 | 19 | 17* | 4 | -4
Cc1ccc(SCC(=O)OCC(=O)NCCc2ccccc2)cc1 | 0 | 50* | 9 | · | 28* | 4
Cc1ccc(S(=O)(=O)N(C)C)cc1NC(=O)COC(=O)c1sc2cc(Cl)ccc2c1Cl | 0 | -5 | -12 | 0 | 32* | -19
CCc1ccccc1S(=O)(=O)Cc1ccc(C(=O)NCc2ccc3c(c2)OCO3)o1 | 4 | 11 | 5 | -4 | 2 | 5
COc1ccc(-n2cccc2/C=C2/NC(=O)N(c3cccc(Cl)c3)C2=O)cc1 | 0 | 4 | 3 | 1 | 5 | 10
O=C1C=CC2=C3c4cc(O)c(O)cc4CC3(O)COC2=C1O (configuration not stated) | · | 19 | 36* | · | · | 85*
COc1ccc(C(=O)/C=C/c2ccc(OC)c(Cn3nnc4ccccc43)c2)cc1 | 0 | 3 | 8 | 6 | -3 | -7
NS(=O)(=O)c1cccc(NC(=O)COC(=O)CCSc2ccccc2)c1 | 3 | 15 | -1 | -60 | 25* | -5
Cc1nn(-c2ccccc2)c(C)c1NC(=O)COc1cc(F)ccc1[N+](=O)[O-] | · | 7 | 7 | · | -6 | 6
CC[C@H](C)Cc1cn([C@@H](CCCCNC(=O)OC(C)(C)C)C(=O)NCCCCCCCCCCC(=O)N2CCN(C(=O)OC(C)(C)C)CC2)nn1 | 6 | 1 | 1 | 3 | 2 | 7
O=C(N/N=C/c1ccoc1)c1cc(Br)ccc1O | 0 | 5 | 15 | 4 | 33* | 12
C(=N\n1cnnc1)/c1cccc(OCCOc2ccccc2)c1 | 2 | 28* | 3 | 1 | 1 | 4
CCCOc1ccc(N2C(=O)CC(N(O)c3ccccc3)C2=O)cc1 (configuration not stated) | 1 | 8 | -4 | 1 | 8 | -2
Cc1ccc(S(=O)(=O)N(C)c2ccc(OC(C)C(=O)N3CCCC3)cc2)cc1C (configuration not stated) | 2 | 4 | 5 | 2 | -3 | 11
O=C(CN(Cc1ccccc1)C(=O)CCl)c1cccc(Br)c1 | 1 | -4 | 1 | 75* | -3 | 8
SMILES | PP5 inh | PAFAH1B2 FP inh | PAFAH1B3 FP inh | CTSL1 counter | pPAFAH FP inh | PAFAH2 inh
CCOc1ccc(-c2nnc(SCC(=O)O)n2Cc2ccccc2)cc1 | 1 | 0 | 3 | 3 | 2 | 10
O=S(=O)(c1ccc(Cl)cc1)N1CCN(C(=S)Nc2ccccc2F)CC1 | 2 | 25* | -5 | -3 | -3 | -3
CCOc1cc(/C=C2\N=C(SCC)SC2=O)cc([N+](=O)[O-])c1OC(C)=O | 3 | 24* | 12 | 1 | 23 | 53*
COc1ccc(-c2cc(C)no2)cc1S(=O)(=O)Nc1cccc(C)c1 | 2 | -1 | 6 | -2 | 30* | 0
Cc1ccc(C(=O)CCS(=O)(=O)c2ccc(Br)cc2)cc1 | 2 | -1 | 0 | 5 | 1 | 2
Cc1ccc(S(=O)(=O)NCCC(=O)Nc2ccc(Cl)c(Cl)c2)cc1C | 5 | 25* | -3 | -1 | 0 | -3
N/C(Cc1cccs1)=N\OC(=O)COc1ccc(Br)cc1Cl | 1 | 10 | 1 | -1 | 5 | 5
CCOC(=O)c1c(C)oc(NC(=O)CCl)c1C(=O)OCC | 1 | -2 | -3 | 84* | 1 | -6
O=C(CN(Cc1ccc(F)cc1)C(=O)CNS(=O)(=O)c1ccccc1)NCC1CCCO1 (configuration not stated) | 0 | 2 | 1 | -6 | 5 | 7
CN(Cc1cccc(Cl)c1Cl)C(=O)CCNC(=O)c1ccco1 | · | 2 | 7 | · | 0 | -9
O=C(OCc1ccccc1)c1cn(-c2ccccc2)nc1-c1ccncc1 | 0 | -1 | 2 | 3 | 15 | 4
c1ccc(Nc2nc(NCc3ccco3)c3ccccc3n2)cc1 | 1 | 1 | 9 | -3 | 5 | 0
O=C(CNCCC1=CCCCC1)Nc1ccc(N2CCCCCC2)cc1 | 5 | 8 | -2 | 1 | 32* | 11
CCOC(=O)C(Cc1cc(N)c(Oc2ccc(OC)cc2)c(N)c1)NC(C)=O (configuration not stated) | · | 1 | 13 | · | · | -2
Cc1cccc(NC(=O)COC(=O)CNC(=O)C2CCCCC2)c1 | 0 | 4 | 2 | 25* | 12 | 5
O=C(NC(=S)NNC(=O)c1ccccc1O)c1cccnc1 | 0 | 19 | 26* | -2 | 16 | 60*
COc1cccc(N2C(=O)N(c3ccccc3Cl)C3CS(=O)(=O)CC32)c1 (configuration not stated) | 1 | 4 | 12 | 17* | -4 | 0
C/C(=N\O)C1/C(=N/O)CC2C1C2(C)C (configuration not stated) | -2 | 34* | -3 | 0 | 3 | 9
O=CN1CCN(C(=O)c2ccc(-c3nc4ccccc4s3)s2)CC1 | 0 | 0 | 2 | 26* | 5 | -3
COc1ccc(NC(=O)COC(=O)CNC(=O)C2CCCCC2)cc1OC | · | 1 | 9 | · | 0 | 5
CCCC(=O)NC(c1ccc2c(c1)OCO2)c1cc(Cl)c2cccnc2c1O (configuration not stated) | 3 | 2 | 7 | 1 | 32* | 0
CN(C(=O)CCc1nc(-c2ccccc2F)no1)c1ccccc1 | 0 | -3 | -9 | 37* | 2 | -5
CCCCN1C2CCCC1CC(NC(=O)c1cccc(Cl)c1)C2 (configuration not stated) | 1 | -1 | -2 | 2 | 3 | -1

Bioassay records deposited in PubChem by The Scripps Research Institute Molecular Screening Center.
